DT40 TDP1 no CPT: qHTS for Inhibitors of human tyrosyl-DNA phosphodiesterase 1 (TDP1): qHTS in cells in absence of CPT; actives 15% (n = 420,000); DT40 Tdp1-/- hTDP1 cells, no CPT, ATP luminescence, 48 h; Potency, µM (highest dose often 46.2 µM), without a hit: at the highest dose activity change, negative = growth inhibition, actives largely listed as inhibitors; also: potency is read from the fitted curve at half-maximal effect; nearly all actives have a fitted effect of over 55% in size
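Seeded 400 DT40-hTDP1 cells/well (vehicle DMSO, no 20 nM CPT); pinned compounds; ≥48 hr at 37 °C; CellTiter-Glo luminescence as viability measure.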
TDP1 cell CPT: qHTS for Inhibitors of human tyrosyl-DNA phosphodiesterase 1 (TDP1): qHTS in cells in presence of CPT. chicken DT40 Tdp1-/-;hTDP1 cells + 20 nM CPT, ATP luminescence, 48 h. Potency, µM (top dose mostly 46.2 µM), for inactives: at the highest dose activity change, negative = growth inhibition, most hits filed as inhibitors. actives 12% (n = 420,000). AID 686979, 2013; also: potency is read from the fitted curve at half-maximal effect; nearly all actives have a fitted effect of over 55% in size
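Chicken DT40 Tdp1-/- cells complemented with human TDP1, 400 cells/well, exposed to compounds plus 20 nM camptothecin for at least 48 h at 37 C; viability read as ATP content by CellTiter-Glo luminescence.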
HT1080-NT tox: qHTS for induction of synthetic lethality in tumor cells producing 2HG: qHTS for the HT-1080-NT fibrosarcoma cell line; HT-1080-NT fibrosarcoma viability, CellTiter-Glo ATP luminescence, 48 h; Potency, µM (doses to about 46.1 µM), for the others: at the highest dose activity, negative = less viability, most hits filed as cytotoxic; actives 1.6% (n = 360,000); AID 686970, 2013;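 also: NT is the 2HG producing partner of a matched IDH1 knockdown line; potency is read from the fitted curve at half-maximal effect; 0% = DMSO-treated cells and -100% = media-only wells without cells; nearly all actives have a fitted effect of over 55% in size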
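Fibrosarcoma NT cells, 750 per well in 5% FBS RPMI, were exposed to compound for 48 hours. Viability: CellTiter-Glo luminescence.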
IL-1B inflam inh: qHTS for Inhibitors of Inflammasome Signaling: IL-1-beta AlphaLISA Primary Screen; AID 743279, 2014; actives 4.7% (n = 360,000); THP-1 LPS/ATP IL-1B secretion, AlphaLISA, 16 h; stronger effect = lower value; activity change, % at 57.5 µM; in the data active = activity change below about -50%; inconclusive = mostly about -30% to -49%
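THP-1 cells pretreated 1 hr with compounds (up to 57.5 uM final), then stimulated with LPS (250 ng/mL final) plus ATP (1.25 mM final); secreted IL-1B measured by AlphaLISA after 16 hr, decreased signal indicating inhibition.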
HT1080 IDH1KD tx: qHTS for induction of synthetic lethality in tumor cells producing 2HG: qHTS for the HT-1080-IDH1KD cell line. HT-1080 IDH1 knockdown viability, ATP luminescence, 48 h. actives 2% (n = 360,000). AID 686971, 2013. Potency, µM (top dose mostly 46.1 µM), inactives show at the highest dose activity, negative = toxicity, hits mostly cytotoxic;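 also: potency is read from the fitted curve at half-maximal effect; 0% = DMSO wells and -100% = cell-free medium wells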
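CellTiter-Glo luminescence after 48 h compound exposure at 37 degrees C of IDH1-knockdown HT-1080 cells in 5% FBS RPMI. %Activity scaled between DMSO wells and cell-free media wells, with curves fitted and assigned curve classes.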
ELG1 DNA repair: qHTS screen for small molecules that inhibit ELG1-dependent DNA repair in human embryonic kidney (HEK293T) cells expressing luciferase-tagged ELG1 | HEK293T ELG1-luciferase reporter, luminescence, 16 h; DNA damage induced by 5-fluorouridine | AID 504467, 2011 | Potency, µM (doses to about 46.1 µM), for the others: at the top dose activity change, negative = inhibition, actives largely listed as inhibitors | actives 2.3% (n = 330,000); also: potency is read from the fitted curve at half-maximal effect; nearly all actives have a fitted effect of over 55% in size
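Step one: seed 2,000 cells per well. Step two: pin-transfer compound or DMSO alongside 5-fluorouridine. Step three: incubate 16 hr, 37 °C, 5% CO2. Step four: add ONE-Glo, wait 30 min, read luminescence.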
* hit, by the source's call; ? = inconclusive; nt = no result given; [ ] = remark or other dose. The list is not random: actives were taken first. Their share in the collection is about 19%. Unless noted, calls follow the shape of the dose curve; as a rule, active = well fitted curve in the direction sought with a large enough effect; inconclusive = small, poorly fitted or top-dose-only effect, or another doubt; inactive = no such curve, though single readings can be large; an effect the other way counts as inactive or inconclusive. Unless noted, % is scaled to controls: 0 for no effect and ±100 for the full control effect.

SMILES | DT40 TDP1 no CPT | TDP1 cell CPT | HT1080-NT tox | IL-1B inflam inh | HT1080 IDH1KD tx | ELG1 DNA repair
COc1cccc(CN2CCC2(C)C(=O)Nc2ccc3c(c2)OCO3)c1F (stereo unspecified) | ? | 23.1µM* | -8.9% | -27.6 | ? | nt
O=C(OCc1cn([C@H]2C[C@H](c3ccc(Cl)cc3)N(C(=O)C3CCCCC3)C[C@@H]2O)nn1)c1ccccc1 | 18.6% | -12.8% | 1.0% | ? | -0.3% | nt
CCOc1ccc(NC(=O)c2cc3c(=O)n4cccc(C)c4nc3s2)cc1 | -3.6% | 7.6% | nt | nt | nt | nt
O=C(c1ccc(CS(=O)Cc2ccccc2Cl)o1)N1CCN(c2cccc(Cl)c2)CC1 (stereo unspecified) | ? | ? | -37.0% | -23.0 | -25.8% | ?
CC[C@@]1(O)C[C@H](O[C@H]2C[C@H](N(C)C)[C@H](O[C@H]3C[C@H](O)[C@H](O[C@H]4CCC(=O)[C@H](C)O4)[C@H](C)O3)[C@H](C)O2)c2c(cc3c(c2O)C(=O)c2c(O)cccc2C3=O)[C@H]1C(=O)OC | 0.237µM* | 0.211µM* | nt | nt | nt | nt
Cc1ccc(OCCN2CCC2(C)C(=O)Nc2ccc3c(c2)OCCO3)cc1 (stereo unspecified) | 18.4µM* | -97.8% | -14.9% | -109.5* | -20.5% | nt
CCOc1ccc(NC(=O)Cn2c(=O)n(Cc3ccccc3)c(=O)c3sc4ccccc4c32)cc1 | 9.2µM* | 6.51µM* | nt | nt | nt | nt
COc1cc(CNCc2ccccn2)ccc1OCc1ccc(Cl)cc1 | ? | ? | ? | -57.2* | ? | 7.8%
Cc1cc(C)cc(NC(=O)N2CCC(CN3CCc4ccccc4C3)CC2)c1 | 13µM* | ? | nt | nt | nt | nt
O=C(Nc1ccc(C(F)(F)F)cc1)C1CCN(S(=O)(=O)c2ccc(N3CCCC3=O)cc2)CC1 | ? | 2.59µM* | -7.7% | 18.0 | ? | ?
Nc1c(Cl)ncnc1NCc1cccnc1 | ? | -11.7% | 21.5% | 35.7 | 14.7% | -14.7%
CCCN(CCO)C1CCN(CCc2ccccc2)CC1 | 7.3% | 0.9% | -0.8% | -1.5 | -14.8% | 1.7%
CC1Cc2cc(S(=O)(=O)N(C)c3ccc(Br)cc3)ccc2N1C(=O)C1CC1 (stereo unspecified) | 23.1µM* | 23.1µM* | nt | nt | nt | nt
Cc1cc(NC(=O)CN2CCC(C)CC2)nc2c1c(=O)oc1ccccc12 | 20.6µM* | ? | nt | nt | nt | nt
COc1ccc(OCCNC(=S)Nc2cccc3ccccc23)cc1 | 23.1µM* | -20.6% | -1.1%[9.24 µM] | 0.0 | ? | -14.1%
COCC(=O)Oc1c(Sc2ccc(C)cc2)c(C)nn1C(C)(C)C | -23.9% | -21.4% | nt | nt | nt | nt
O=C(c1sc2cc(F)ccc2c1Cl)N1CCN(c2cccc(Cl)c2)CC1 | ? | ? | 12.4% | 9.5 | 4.2% | 3.8%
CC(C)c1csc(CN2CCC(C(=O)Nc3cccc(-c4ccco4)c3)CC2)n1 | 18.4µM* | ? | -5.2% | -27.7 | -14.5% | nt
CC1C(=O)N(Cc2cn(CCC3OCCO3)nn2)CCS(=O)(=O)N1Cc1ccc(-c2ccccc2)cc1 (stereo unspecified) | ? | -29.3% | -4.1% | 66.5 | 3.8% | nt
OC[C@H]1O[C@@H](O[C@H]2[C@H](O)[C@@H](O)[C@H](O)O[C@@H]2CO)[C@H](O)[C@@H](O)[C@@H]1O | -13.3% | 18.5% | nt | nt | nt | nt
COCc1cc(=O)[nH]c(/N=C(\N)Nc2ccc(C)cc2C)n1 | -7.7% | 4.1% | -2.6% | 16.1 | 0.0% | 1.4%
O=C(OCc1ccccc1)c1c(-c2ccccc2)oc2c1C(OCCO)CCC2 (stereo unspecified) | 16.4µM* | ? | -8.5% | 10.6 | -14.6% | nt
O=C(CCn1cnc2onc(-c3ccc(F)cc3)c2c1=O)N1CCN(c2ccc(F)cc2)CC1 | 18.4µM* | 23.1µM* | nt | nt | nt | nt
Cc1c(C(=O)N2CCN(C(=O)c3ccccc3)CC2)oc2ccc(F)cc12 | -2.1% | -24.5% | 10.1% | -21.1 | 20.2% | 18.3µM*
CC1CC(C)CN(S(=O)(=O)c2ccc(C(=O)N(c3ccccn3)C3CCCCC3)cc2)C1 (stereo unspecified) | 16.4µM* | ? | 6.3% | -13.6 | -3.0% | ?
SMILES | DT40 TDP1 no CPT | TDP1 cell CPT | HT1080-NT tox | IL-1B inflam inh | HT1080 IDH1KD tx | ELG1 DNA repair
CCOC(=O)C1=CC[C@@H](c2cc(OC)c(OC)c(OC)c2)N(S(=O)(=O)c2ccc(C)cc2)[C@H]1C(=O)OCC | ? | 25.9µM* | 14.9% | 5.4 | 7.3% | 14.6%
CCN1C(=O)c2ccccc2Sc2ccc(NC(C)=O)cc21 | -2.0% | 0.6% | nt | nt | nt | nt
CCNc1ncc2nc(-c3ccc(OC)cc3)c(=O)n(Cc3cccc(OC)c3)c2n1 | -5.9% | -5.3% | nt | nt | nt | nt
O=C1CC(c2cccc(O)c2)Oc2ccccc21 (stereo unspecified) | ? | ? | 0.6% | -82.6* | -5.5% | ?
CSc1nc2ccccc2n1CC(=O)Nc1ccccc1 | 18.4µM* | 5.17µM* | -1.2% | 17.3 | -7.5% | -0.6%
Cc1nc2ccc(Br)cn2c1C(=O)N/N=C\c1ccc(C(C)C)cc1 | 7.31µM* | 7.31µM* | 2.3% | 41.6 | -0.8% | ?
COc1ccc(C(=O)COC(=O)CCN2C(=O)C3CC=CCC3C2=O)c(OC)c1 (stereo unspecified) | -11.3% | -1.6% | 1.5% | 4.0 | 0.6% | ?
CN1CCN(C(c2cccnc2)c2ccc3cccnc3c2O)CC1 (stereo unspecified) | 16.4µM* | ? | 2.8% | 0.0 | 7.1% | -4.1%
Nc1c(N(Cc2ccccc2)C(=O)COc2ccc(F)cc2Cl)c(=O)[nH]c(=O)n1Cc1ccccc1 | -22.5% | ? | 9.4% | 2.0 | 0.2% | -14.0%
CC1(C(=O)NS(=O)(=O)c2ccccc2)CCN1C(=O)Cc1cccs1 (stereo unspecified) | -1.7% | -3.4% | 1.4% | -2.9 | 7.0% | nt
CC(=O)N1CCC2(CC1)CC(=O)c1cc(Cl)ccc1O2 | -16.0% | -15.1% | 4.2% | 16.3 | 8.0% | nt
